# Over roughly 33,000 sequences, “E-score (-0.5 to 0.5)” has its median near -0.041; the highest 2% begin near 0.37. The sample holds the highest values, similar sequences and a random draw of the others, so the mix is not that of the screen.
# Target: T1, Ecm22 (UniProt Q05958)
# T1 sequence: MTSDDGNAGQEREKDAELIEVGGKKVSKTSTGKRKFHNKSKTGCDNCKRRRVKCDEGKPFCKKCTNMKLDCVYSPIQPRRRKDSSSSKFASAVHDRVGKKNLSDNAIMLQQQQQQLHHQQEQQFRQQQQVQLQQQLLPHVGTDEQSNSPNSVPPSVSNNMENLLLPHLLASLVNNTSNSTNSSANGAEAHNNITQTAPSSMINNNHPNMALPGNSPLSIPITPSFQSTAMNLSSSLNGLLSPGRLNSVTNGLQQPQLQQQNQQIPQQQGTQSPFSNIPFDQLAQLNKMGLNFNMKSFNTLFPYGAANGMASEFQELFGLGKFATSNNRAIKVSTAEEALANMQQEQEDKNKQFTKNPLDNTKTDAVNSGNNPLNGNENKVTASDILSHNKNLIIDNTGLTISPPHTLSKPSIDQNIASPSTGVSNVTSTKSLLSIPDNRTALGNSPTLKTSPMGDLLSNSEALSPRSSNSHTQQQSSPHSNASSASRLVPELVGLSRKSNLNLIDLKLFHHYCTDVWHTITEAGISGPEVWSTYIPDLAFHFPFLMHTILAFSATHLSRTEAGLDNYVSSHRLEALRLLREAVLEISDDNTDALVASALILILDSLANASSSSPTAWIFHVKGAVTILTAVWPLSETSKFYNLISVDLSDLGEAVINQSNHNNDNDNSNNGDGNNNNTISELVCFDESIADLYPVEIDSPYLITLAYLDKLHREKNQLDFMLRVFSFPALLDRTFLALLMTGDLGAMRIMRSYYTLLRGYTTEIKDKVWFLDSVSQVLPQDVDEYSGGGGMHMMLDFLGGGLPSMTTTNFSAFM
# Assay: PBM E-score (8-mer binding enrichment) (E-score (-0.5 to 0.5)); higher = stronger / more preferred TF binding
# Details: protein concentration: 200 nM; construct: GST-full length
# Method: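 Universal 'all 10-mer' protein binding microarrays (Agilent AMADID 015681) probed with GST-tagged S. cerevisiae TFs (full-length or DBD) made by in vitro transcription/translation (PURExpress), about 100-200 nM. Bound TF was detected with fluorescent anti-GST. Each ungapped 8-mer (which stands for itself and its reverse complement) is scored by the PBM enrichment score (E-score), a modified Wilcoxon-Mann-Whitney statistic from -0.5 to +0.5, computed with the Universal PBM Analysis Suite. Scale: above 0.35 generally sequence-specific binding.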
row,Sequence,PBM E-score
1,GACCAGGA,-0.0856
2,ACACGGCA,0.108
3,CCGCAACC,-0.176
4,CCGTTTAC,0.416
5,CTCACGAC,-0.0734
6,CCTCGTCA,0.232
7,ACATCTAT,0.0869
8,CAGTCGTA,0.418
9,AGACTCAC,-0.22
10,ACTGGCAT,-0.182
11,CCGACGTC,0.138
12,CGTACCAG,0.397
13,CGTCCGCC,-0.111
14,CCATCTCG,0.105
15,ACGGAGGA,0.151
16,CTTTCGGA,0.0148
17,CAACGAGA,0.378
18,GAATACGC,0.152
19,GGTAACAC,-0.135
20,GGTACCCA,-0.145
21,GAACGACA,0.456
22,CGGGTCTC,0.00746
23,CAAGGTGC,-0.235
24,CAAACGGA,0.202
25,CGGGTACC,-0.134

row,Sequence,PBM E-score
1,CGGCATCA,0.0766
2,GCGAGTAA,0.114
3,GGACGTAC,0.126
4,ATCGTTCC,0.478
5,AACCGAGC,0.355
6,GCGAACCA,0.146
7,GAACGAGC,0.483
8,ACGTATAA,0.412
9,GGCACCGA,-0.0384
10,CAAACGAA,0.438
11,GGGAACCA,-0.215
12,CCCGTACA,0.368
13,CCTCGGCA,0.165
14,ATGGTTCA,0.0295
15,CCACGAGC,-0.0179
16,ATCGTGTA,0.25
17,ACGGGGGA,0.16
18,ACACGGTG,-0.0453
19,CATACGGA,0.362
20,CCGCATAA,0.119
21,ACGAAATA,0.381
22,ATACGTGA,0.171
23,GACACTCC,-0.0444
24,CACTGTCG,0.109
25,AGATGGCG,-0.102

row,Sequence,PBM E-score
1,CGTGGCGC,0.0496
2,CAATCGTC,-0.0527
3,ACTCGTGC,0.0518
4,CAAAGCCA,-0.0435
5,CGATCTAC,0.184
6,CACGATGG,0.0647
7,CCTCGTAA,0.446
8,ACTAAACG,0.457
9,ACTCCGGC,0.0584
10,GGTAAACA,0.129
11,TTAGGGAA,-0.0515
12,AACGTTCC,0.259
13,GTTCCGTA,0.389
14,GAAGAGAC,0.0183
15,CGGGTCGC,0.187
16,GACGACAC,-0.0609
17,CCAGTCAA,-0.166
18,AGTCGTAG,0.304
19,GAAGTATC,0.0371
20,GGTACGGA,0.413
21,ATAAACTG,0.0158
22,TGGGTGAA,0.0282
23,CCTCGCAG,0.0132
24,CCATTTTC,-0.105
25,ATTCGTTG,0.277

row,Sequence,PBM E-score
1,CTCGCACC,0.31
2,ACGGTACC,0.206
3,TCACCAAA,0.0237
4,GTGGAACA,0.0214
5,AAACGATA,0.435
6,CCTACGGA,-0.34
7,GGAAACGA,0.426
8,GATCGATC,0.171
9,CAGTTTAG,-0.0933
10,ACGACGTC,0.393
11,ATGCAAAG,0.0339
12,CGATACGA,0.454
13,ACGACAAT,0.368
14,GGGTATAC,0.15
15,GCCTGCGC,-0.272
16,GGTACAAC,0.0714
17,ACCGTATG,0.325
18,CATAAACG,0.437
19,GCTCTAAA,-0.144
20,AAACGAGT,0.456
21,AAAATCAC,-0.0192
22,AAGGGCCC,-0.0372
23,AGTTTACC,-0.0268
24,AAACGCAT,0.0604
25,AATGAGTC,-0.0397

row,Sequence,PBM E-score
1,ACATGGGC,-0.263
2,CTGTACAA,-0.0518
3,AAAATACG,0.372
4,ACGATCGC,0.327
5,TGCAGCCA,-0.171
6,CACCGTAG,0.0943
7,CACGATTC,0.244
8,CACGTAAG,0.0432
9,GACGATGC,-0.0114
10,ATGCGTCA,0.0653
11,ACTATACA,0.108
12,CATACGCC,0.182
13,AAGCTCGC,0.297
14,CACGTACC,0.285
15,CCCGCTGA,-0.32
16,CCCCTAGG,-0.307
17,ACAAACGC,0.174
18,AGGGACGG,-0.256
19,AGACGAAC,0.295
20,CATATATC,0.0903
21,ACATAGCA,-0.131
22,CGAAGGAG,0.129
23,ACGAGACG,0.394
24,CGTACGGA,0.373
25,CGTTGAGC,0.0667

row,Sequence,PBM E-score
1,CAAACGAG,0.463
2,ACTGTACC,-0.0754
3,CCCGTTCA,0.267
4,AAGAGGGC,-0.297
5,GCTCGCTA,0.31
6,ATTTATAA,0.0523
7,AGACAGAA,-0.0147
8,AGTCGTCA,-0.236
9,CCTTGGCG,-0.159
10,TGCGTACA,0.283
11,AGTGTACA,-0.0734
12,GTTTACTA,0.182
13,CCAAGGGA,-0.0775
14,CGTATATA,0.444
15,CACGTAGC,-0.026
16,AAACGGTA,0.287
17,ACGCTCGG,0.21
18,GACGAAGA,0.0867
19,ATTTCTGA,-0.286
20,GCCGGCGA,-0.117
21,CGTAATGC,0.162
22,GATACGCA,0.231
23,CGTTAAAA,0.287
24,ACGAGGTC,0.389
25,CCCATTAG,-0.248

row,Sequence,PBM E-score
1,CTGTACGA,0.48
2,AACCAAAG,-0.0743
3,ATATCAAG,0.0598
4,AACCTCTT,-0.0421
5,ATTCGCGG,-0.00497
6,ATACGGCA,0.404
7,AGCGTTTA,0.168
8,ACATACGC,0.221
9,ACGGCGAT,0.377
10,AGGTACGC,0.217
11,AGTACAAC,0.0262
12,TCTCTTCA,-0.0952
13,AACATTCT,-0.0433
14,GTGAACAA,0.198
15,ACTCGTAT,0.479
16,CGTTCCAC,0.405
17,ATGTACGG,0.365
18,GATCGGGA,0.0412
19,TAAGAAGA,0.0914
20,CGTTCCAG,0.418
21,GACCTTCA,-0.0961
22,CTTTTGCC,-0.0531
23,AATTTCTC,0.0237
24,AGAGACAT,-0.195
25,ATATACTG,0.0789

# Source: the supplement of paper PMC3334620
